# Assay results published in PubChem BioAssay (NCATS).
# Several values for one entry are separate records, joined by “and”; a condition that tells them apart may be missing. Equal entries are not always repeated. Records with an inconclusive call do not appear. A call without a number means that no potency is given here. Activity calls are given as the source filed them. Calls follow the shape of the dose curve; as a rule, active = well fitted curve in the direction sought with a large enough effect; inconclusive = small, poorly fitted or top-dose-only effect, or another doubt; inactive = no such curve, though single readings can be large; an effect the other way counts as inactive or inconclusive. Non-standard residues stand in square brackets, D forms with d. Residues, ends and D or L forms follow the SMILES beside them. *: point of attachment. Sta = CC(C)C[C@H](N)[C@@H](O)CC(=O)O; Isovaleryl = CC(C)CC(=O)*
# Legend:
# [1] = qHTS of pediatric cancer cell lines to identify multiple opportunities for drug repurposing: Primary screen for SK-N-MC cells (AID 1347093); conditions: SK-N-MC viability, CellTiter-Glo luminescence, 48 h; series mostly up to 46 µM; also: potency is read from the fitted curve at half-maximal effect
# How it was run: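 Metabolically active cells were quantified by ATP-dependent luminescence (CellTiter-Glo, 15 min at room temperature) following 48 h treatment. Cells had been plated at 500-1,000 per well and settled for 5 h beforehand.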
# [2] = qHTS of pediatric cancer cell lines to identify multiple opportunities for drug repurposing: Primary screen for NB-EBc1 cells (AID 1347095); conditions: NB-EBc1 neuroblastoma viability, CellTiter-Glo luminescence, 48 h; series mostly up to 46 µM; also: potency is read from the fitted curve at half-maximal effect
# How it was run: (§1)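 Quantitative HTS format: each compound titrated (MIPE 11 points from 0.78 nM, NPC 8 points from 0.59 nM) onto cells plated 5 hours earlier. After 48 h at 37 degrees C, CellTiter-Glo luminescence was recorded.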
# [3] = qHTS of pediatric cancer cell lines to identify multiple opportunities for drug repurposing: Primary screen for U-2 OS cells (AID 1347096); conditions: U-2 OS viability, CellTiter-Glo luminescence, 48 h; series mostly up to 46 µM; also: nearly all actives have a fitted effect of over 50% in size
# How it was run: (§2)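 Cells (500-1,000/well) in growth media were settled 5 h at 37 degrees C, then given compounds for 48 h. Viability was read as CellTiter-Glo luminescence. Primary runs used MIPE at 11 points (0.78 nM-46 µM) and NPC at 8 points (0.59 nM-46 µM); follow-ups used 11 points.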
# [4] = qHTS of pediatric cancer cell lines to identify multiple opportunities for drug repurposing: Primary screen for SK-N-SH cells (AID 1347098); conditions: SK-N-SH viability, CellTiter-Glo luminescence, 48 h; series mostly up to 57 µM; also: nearly all actives have a fitted effect of over 65% in size; also: potency is read from the fitted curve at half-maximal effect
# How it was run: (§3)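 Cells (500-1,000/well) rested 5 h, then received compounds for 48 h; metabolically active cells were measured by CellTiter-Glo luminescence. Final concentrations spanned up to 46 µM (MIPE, 11-point) or 0.59 nM-46 µM (NPC, 8-point) in primary screens, 11-point in follow-ups.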
# [5] = qHTS of pediatric cancer cell lines to identify multiple opportunities for drug repurposing: Primary screen for NB1643 cells (AID 1347099); conditions: NB1643 neuroblastoma viability, CellTiter-Glo luminescence, 48 h; series mostly up to 46 µM; also: nearly all actives have a fitted effect of over 50% in size; also: potency is read from the fitted curve at half-maximal effect
# How it was run: as §1
# [6] = qHTS of pediatric cancer cell lines to identify multiple opportunities for drug repurposing: Primary screen for LAN-5 cells (AID 1347100); conditions: LAN-5 neuroblastoma viability, CellTiter-Glo luminescence, 48 h; series mostly up to 46 µM; also: potency is read from the fitted curve at half-maximal effect
# How it was run: as §2
# [7] = qHTS of pediatric cancer cell lines to identify multiple opportunities for drug repurposing: Primary screen for BT-12 cells (AID 1347101); conditions: BT-12 viability, CellTiter-Glo luminescence, 48 h; series mostly up to 57.3 µM; also: nearly all actives have a fitted effect of over 25% in size; also: potency is read from the fitted curve at half-maximal effect
# How it was run: as §3
# [8] = qHTS of pediatric cancer cell lines to identify multiple opportunities for drug repurposing: Primary screen for BT-37 cells (AID 1347094); conditions: BT-37 viability, CellTiter-Glo luminescence, 48 h; series mostly up to 57.3 µM; also: potency is read from the fitted curve at half-maximal effect
# How it was run: as §1
# [9] = qHTS of pediatric cancer cell lines to identify multiple opportunities for drug repurposing: Primary screen for Saos-2 cells (AID 1347097); conditions: Saos-2 viability, CellTiter-Glo ATP luminescence, 48 h; series mostly up to 46 µM; also: nearly all actives have a fitted effect of over 40% in size; also: potency is read from the fitted curve at half-maximal effect
# How it was run: as §1
# [10] = qHTS of pediatric cancer cell lines to identify multiple opportunities for drug repurposing: Primary screen for A673 cells (AID 1347092); conditions: A673 Ewing sarcoma viability, CellTiter-Glo ATP luminescence, 48 h; series mostly up to 46 µM; also: nearly all actives have a fitted effect of over 45% in size; also: potency is read from the fitted curve at half-maximal effect
# How it was run: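 Luminescence from CellTiter-Glo, taken after 15 min at room temperature, served as the proxy for metabolically active cells following 48 h treatment. Both potency and efficacy were taken from curves fitted to the titration data.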
Structure (SMILES),Potency [1],Potency [2],Potency [3],Potency [4],Potency [5],Potency [6],Potency [7],Potency [8],Potency [9],Potency [10]
CCOC(=O)C1=C(O)C(=O)N(Cc2ccccc2)C1,inactive,inactive,inactive,inactive,inactive,inactive,inactive,–,–,–
Cc1ccc(S(=O)(=O)NC(=O)NN2CC3CCCC3C2)cc1 (stereo unspecified),inactive,inactive,inactive,inactive,inactive,–,inactive,inactive,7.5 µM (active) and 18.7 µM (active),–
CN1CCC(=C2c3ccccc3CCc3sccc32)CC1,29.6 µM (active),inactive,inactive,13.6 µM (active),–,inactive,–,–,inactive,–
C[C@@H](N)C1CCC(C(=O)Nc2ccncc2)CC1 (stereo partly specified),–,inactive,inactive,–,inactive,inactive,inactive,–,–,–
COC(=O)C1=C(C)NC(C)=C(C(=O)OCCCN2CCC(c3ccccc3)(c3ccccc3)CC2)C1c1cccc([N+](=O)[O-])c1 (stereo unspecified),23.7 µM (active),inactive,–,15.4 µM (active),inactive,inactive,inactive,–,–,–
Cc1ccc(NC(=O)c2ccc(CN3CCN(C)CC3)cc2)cc1Nc1nccc(-c2cccnc2)n1,inactive,–,inactive,34.4 µM (active),inactive,inactive,–,–,inactive,–
NCCCCNCCCN,3.32 µM (active),–,inactive,7.64 µM (active),4.18 µM (active),–,inactive,inactive,–,–
Cc1ccc(C)c(OCCCC(C)(C)C(=O)O)c1,–,inactive,inactive,inactive,–,inactive,–,inactive,inactive,–
CC(=O)N1CCN(c2ccc(OC[C@H]3CO[C@](Cn4ccnc4)(c4ccc(Cl)cc4Cl)O3)cc2)CC1,23.5 µM (active),–,inactive,inactive,inactive,18.7 µM (active),24.3 µM (active),–,–,–
CC(S)C(=O)NCC(=O)O (stereo unspecified),inactive,–,inactive,inactive,–,inactive,inactive,inactive,–,–
CCN(CC)CCOc1ccc(Cc2ccccc2)cc1,inactive,inactive,inactive,–,inactive,–,inactive,–,inactive,–
COC(=O)C1=C(C)NC(C)=C(C(=O)OC(C)C)C1c1cccc2nonc12 (stereo unspecified),2.64 µM (active),–,inactive,–,–,inactive,inactive,inactive,inactive,–
Nc1nc(OCc2ccccc2)c2[nH]cnc2n1,–,18.7 µM (active),inactive,–,–,inactive,inactive,–,–,18.7 µM (active)
C[C@H](Cc1ccc(O)c(O)c1)[C@@H](C)Cc1ccc(O)c(O)c1,11.8 µM (active),2.35 µM (active),–,inactive,14.8 µM (active),10.5 µM (active),–,–,–,–
Cc1cc2cc3c(C)cc(=O)oc3c(C)c2o1,–,inactive,inactive,–,–,inactive,inactive,–,inactive,–
Clc1ccc(C(Cn2ccnc2)OCc2ccc(Sc3ccccc3)cc2)c(Cl)c1 (stereo unspecified),–,inactive,inactive,inactive,–,–,inactive,inactive,–,–
Oc1ccc2ccccc2c1SSc1c(O)ccc2ccccc12,–,–,inactive,19.2 µM (active),26.4 µM (active),–,–,–,–,18.7 µM (active)
CC1=C(C)C(=O)C(C(CCCCCC(=O)O)c2ccccc2)=C(C)C1=O (stereo unspecified),inactive,inactive,inactive,inactive,–,inactive,inactive,inactive,–,–

Structure (SMILES),Potency [1],Potency [2],Potency [3],Potency [4],Potency [5],Potency [6],Potency [7],Potency [8],Potency [9],Potency [10]
COc1cc2nc(N3CCN(C(=O)C4CCCO4)CC3)nc(N)c2cc1OC (stereo unspecified),inactive,inactive,inactive,inactive,inactive,inactive,inactive,–,inactive,–
O=c1c(O)c(-c2cc(O)c(O)c(O)c2)oc2cc(O)cc(O)c12,–,–,inactive,inactive,inactive,inactive,inactive,–,–,–
CC(C)c1ccc2c(c1)c(SC(C)(C)C)c(CC(C)(C)C(=O)O)n2Cc1ccc(Cl)cc1,8.33 µM (active),–,inactive,–,16.6 µM (active),–,–,–,29.6 µM (active),–
O=C(O)c1cccc(-c2noc(-c3ccccc3F)n2)c1,–,–,inactive,inactive,–,inactive,–,–,–,inactive
CCCCCCCCOc1ccccc1C(=O)Nc1ccc(C(=O)OCC[N+](C)(CC)CC)cc1,–,–,–,–,–,inactive,–,–,29.6 µM (active),–
Clc1ccc(C(Cn2ccnc2)OCc2c(Cl)cccc2Cl)c(Cl)c1 (stereo unspecified),–,–,inactive,inactive,–,–,–,–,–,21.1 µM (active) and 18.7 µM (active)
O=C(CCc1ccc(O)cc1)c1c(O)cc(O)cc1O,0.118 µM (active),–,inactive,inactive,–,6.62 µM (active),1.22 µM (active),–,inactive,–
CN(C)C(=O)COC(=O)Cc1ccc(OC(=O)c2ccc(N=C(N)N)cc2)cc1,–,–,inactive,inactive,inactive,inactive,inactive,inactive,inactive,–
CC1(C)CCC(C)(C)c2cc(NC(=O)c3ccc(C(=O)O)cc3)ccc21,1.87 µM (active),–,inactive,inactive,–,inactive,–,–,–,–
CC(C)c1nc(CN(C)C(=O)N[C@H](C(=O)N[C@@H](Cc2ccccc2)C[C@H](O)[C@H](Cc2ccccc2)NC(=O)OCc2cncs2)C(C)C)cs1,10.5 µM (active),23.7 µM (active),inactive,–,–,–,inactive,inactive,inactive,–
C[C@@H](c1ncncc1F)[C@](O)(Cn1cncn1)c1ccc(F)cc1F,–,inactive,inactive,inactive,inactive,inactive,–,–,–,–
COc1ccc(C2(C#N)CCC(C(=O)O)CC2)cc1OC1CCCC1 (stereo unspecified),16.6 µM (active),inactive,inactive,–,11.8 µM (active),inactive,–,inactive,inactive,–
CC(C)CC(=O)N[C@H](C(=O)N[C@H](C(=O)N[C@@H](CC(C)C)[C@@H](O)CC(=O)N[C@@H](C)C(=O)N[C@@H](CC(C)C)[C@@H](O)CC(=O)O)C(C)C)C(C)C (Isovaleryl-VV[Sta]A[Sta]-OH),inactive,–,inactive,inactive,inactive,inactive,inactive,–,inactive,–
C[C@H](Cn1cnc2c(N)ncnc21)OCP(=O)(O)O,–,–,inactive,–,inactive,inactive,inactive,–,inactive,inactive
CN(C)c1ccc(O)c2c1C[C@H]1C[C@H]3[C@H](N(C)C)C(=O)C(C(N)=O)=C(O)[C@@]3(O)C(=O)C1=C2O,–,inactive,inactive,inactive,inactive,–,–,–,inactive,–
Cc1cc(=O)c2c(O)c3c(O)cc(=O)c4c3c3c(cc(O)c1c23)C(C)(C)C=4O,1.3 µM (active) and 1.48 µM (active),5.8 µM (active) and 418 nM (active),–,inactive,1.16 µM (active) and 2.35 µM (active),2.59 µM (active) and 5.26 µM (active),–,1.69 µM (active) and 6.85 µM (active),–,–
O=C(c1ccccc1)c1ccc2n1CCC2C(=O)O (stereo unspecified),–,inactive,inactive,–,inactive,inactive,inactive,inactive,inactive,–
CCCc1cc(=O)[nH]c(=S)[nH]1,–,–,inactive,inactive,inactive,–,inactive,–,–,–
